Several values for one entry are separate records, joined by “and”; a condition that tells them apart may be missing. Identical values can stand only once. The campaign covered roughly 5,500 compounds. About 2,000 (36%) were called active. About 18% were inconclusive and are not listed. Rule as the data show it: active = normalized growth mostly below about 0.91 (no sharp cut-off); inconclusive = no clear call, values can overlap the other calls; inactive = mostly above about 0.92. Some of the results follow.
Experiment: chemical genetic growth profiling, strain panel (AID 1159580);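 also: tested at 20 µM; growth read once vehicle control cultures reached saturation at 30 °C; 1 = growth at the plate median or of vehicle wells; lower values mean less growth of the strain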
Details: S. cerevisiae deletion strains, growth OD

Measured: normalized growth

O=c1n(CCCN2CCN(c3cccc(Cl)c3)CC2)nc2ccccn12
inactive: locus YAL013W, strain DEP1, stronger effect = lower value 0.995 | locus YAL021C, strain ccr4, stronger effect = lower value 0.939 | locus YAL026C, strain drs2, stronger effect = lower value 0.987 | locus YAL030W, strain snc1, stronger effect = lower value 0.988 | locus YAL040C, strain CLN3, stronger effect = lower value 0.987 | locus YBL061C, strain skt5, stronger effect = lower value 0.983 | locus YBR009C, strain hhf1, stronger effect = lower value 0.983 | locus YBR021W, strain FUR4, stronger effect = lower value 0.998 | locus YBR023C, strain chs3, stronger effect = lower value 0.981 | locus YBR171W, strain sec66, stronger effect = lower value 0.979 | locus YBR229C, strain ROT2, stronger effect = lower value 0.951 | locus YBR231C, strain swc5, stronger effect = lower value 0.981 | locus YBR279W, strain paf1, stronger effect = lower value 0.985 | locus YCL011C, strain gbp2, stronger effect = lower value 0.976 | locus YCL016C, strain dcc1, stronger effect = lower value 0.982 | locus YCL029C, strain bik1, stronger effect = lower value 0.987 | locus YCL061C, strain MRC1 (second series), stronger effect = lower value 0.998 | locus YCL061C, strain MRC1, stronger effect = lower value 0.984 | locus YCL069W, strain vba3, stronger effect = lower value 0.975 | locus YCR088W, strain abp1, stronger effect = lower value 0.978 | locus YDL005C, strain med2, stronger effect = lower value 0.965 | locus YDL035C, strain GPR1, stronger effect = lower value 0.984 | locus YDL040C, strain nat1, stronger effect = lower value 0.979 | locus YDL074C, strain BRE1, stronger effect = lower value 0.941 | locus YDL101C, strain DUN1, stronger effect = lower value 0.97 | locus YDL134C, strain PPH21, stronger effect = lower value 1 | locus YDL185W, strain tfp1, stronger effect = lower value 0.982 | locus YDL192W, strain arf1, stronger effect = lower value 0.986 | locus YDR001C, strain nth1, stronger effect = lower value 0.986 | locus YDR069C, strain doa4, stronger effect = lower value 0.966 | locus YDR101C, strain arx1, stronger effect = lower value 0.97 | locus YDR137W, strain rgp1, stronger effect = lower value 0.94 | locus YDR150W, strain NUM1, stronger effect = lower value 0.992 | locus YDR159W, strain sac3, stronger effect = lower value 0.956 | locus YDR162C, strain NBP2, stronger effect = lower value 0.991 | locus YDR195W, strain ref2 0.977 | locus YDR297W, strain sur2, stronger effect = lower value 0.98 | locus YDR318W, strain mcm21, stronger effect = lower value 0.998 | locus YDR334W, strain swr1, stronger effect = lower value 0.964 | locus YDR335W, strain msn5, stronger effect = lower value 0.984 | locus YDR363W, strain ESC2, stronger effect = lower value 0.998 | locus YDR388W, stronger effect = lower value 0.989 | locus YDR392W, strain spt3, stronger effect = lower value 0.95 | locus YDR502C, strain sam2, stronger effect = lower value 0.989 | locus YEL003W, strain gim4, stronger effect = lower value 0.986 | locus YEL037C, strain rad23, stronger effect = lower value 0.964 | locus YEL061C, strain CIN8 (second series), stronger effect = lower value 0.975 | locus YEL061C, strain CIN8, stronger effect = lower value 0.986 | locus YER002W, strain NOP16, stronger effect = lower value 1 | locus YER015W, strain faa2, stronger effect = lower value 0.978 | locus YER016W, strain bim1, stronger effect = lower value 0.987 | locus YER110C, stronger effect = lower value 0.984 | locus YER111C, strain swi4, stronger effect = lower value 0.971 | locus YER155C, strain BEM2 (second series), stronger effect = lower value 0.948 | locus YER155C, strain BEM2, stronger effect = lower value 0.994 | locus YER167W, strain BCK2, stronger effect = lower value 1 | locus YFR010W, strain ubp6, stronger effect = lower value 0.975 | locus YGL078C, strain dbp3, stronger effect = lower value 0.999 | locus YGL086W, strain mad1, stronger effect = lower value 0.976 | locus YGL167C, strain pmr1, stronger effect = lower value 0.976 | locus YGL173C, strain kem1, stronger effect = lower value 0.973 | locus YGL227W, strain vid30, stronger effect = lower value 0.985 | locus YGL240W, strain doc1, stronger effect = lower value 0.98 | locus YGL248W, strain PDE1, stronger effect = lower value 0.964 | locus YGL253W, strain hxk2, stronger effect = lower value 0.999 | locus YGR078C, strain PAC10, stronger effect = lower value 0.99 | locus YGR135W, strain pre9, stronger effect = lower value 1.03 | locus YGR229C, strain SMI1, stronger effect = lower value 1.01 | locus YGR252W, strain gcn5, stronger effect = lower value 0.993 | locus YHR013C, strain ard1, stronger effect = lower value 0.854 | locus YHR027C, strain rpn1, stronger effect = lower value 0.978 | locus YHR030C, strain SLT2, stronger effect = lower value 1 and 0.995 | locus YHR079C, strain IRE1 (second series), stronger effect = lower value 0.998 | locus YHR079C, strain IRE1, stronger effect = lower value 1 | locus YHR094C, strain hxt1, stronger effect = lower value 0.99 | locus YHR129C, strain ARP1, stronger effect = lower value 0.994 | locus YHR142W, strain chs7, stronger effect = lower value 0.985 | locus YHR200W, strain rpn10, stronger effect = lower value 0.997 | locus YIL066C, strain RNR3, stronger effect = lower value 0.955 | locus YIL073C, strain SPO22, stronger effect = lower value 1.13 | locus YIL125W, strain kgd1, stronger effect = lower value 0.988 | locus YIR030C, strain dcg1, stronger effect = lower value 0.987 | locus YJL092W, strain hpr5, stronger effect = lower value 0.97 | locus YJL095W, strain BCK1 (second series), stronger effect = lower value 0.987 | locus YJL095W, strain BCK1, stronger effect = lower value 0.898 and 1 | locus YJL115W, strain asf1, stronger effect = lower value 0.978 | locus YJL129C, strain trk1, stronger effect = lower value 0.946 | locus YJL134W, strain LCB3, stronger effect = lower value 0.992 | locus YJL154C, strain vps35, stronger effect = lower value 0.975 | locus YJL164C, strain tpk1, stronger effect = lower value 0.984 | locus YJL166W, strain qcr8, stronger effect = lower value 0.969 | locus YJL168C, strain set2, stronger effect = lower value 0.993 | locus YJL187C, strain SWE1 (second series), stronger effect = lower value 0.932 | locus YJL187C, strain SWE1, stronger effect = lower value 0.979 | locus YJR043C, strain POL32, stronger effect = lower value 0.936
